Results filed as inconclusive are left out. Activity calls are given as the source filed them. Calls come from the whole dose curve; as a rule, active = well fitted inhibition curve with a large enough effect; inconclusive = small, poorly fitted or top-dose-only effect; inactive = flat fitted curve, though single readings scatter.

Holding throughout (test): qHTS profiling for inhibitors of Plasmodium falciparum proliferation (AID 504749); note: nearly all actives have a fitted effect of over 60% in size
What all share (settings): P. falciparum in erythrocytes, SYBR Green DNA, 72 h; series mostly up to 28.7 µM
On the technique in general: In qHTS, concentration-response curves come from the screen itself.

The subject of assay [1] is CP238. The essentials:
(§1)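 In a 72 h erythrocytic culture (37 C, humidified, 5% CO2) at 2.5% hematocrit and 0.3% starting parasitemia, compounds were tested; SYBR Green I in detergent lysis buffer stained parasite DNA overnight.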

The subject of assay [2] is CP247. The essentials:
as §1

In assay [3] the test system is CP252. The method in brief: as §1
In assay [4] the test system is CP256. The method in brief:
as §1

In assay [5] the test system is CP260. The essentials:
as §1

In assay [6] the test system is CP262. The essentials:
as §1

Assay [7] relates to CP265. The essentials:
as §1

Assay [8] deals with CP266. The essentials: as §1
For assay [9], the system named is CP268. The essentials:
as §1

For assay [10], the system named is CP269. The essentials:
as §1

Assay [11] has as its system CP286. The essentials:
as §1

Assay [12] has as its system CP291. The essentials: as §1
Assay [13] relates to CP297. The essentials:
as §1

Assay [14] concerns CP305. The method in brief:
as §1

In assay [15] the test system is CP315. The method in brief:
as §1

In assay [16] the test system is CP325. The essentials: as §1
Assay [17] deals with CP329. The method in brief: as §1
In assay [18] the test system is CP335. The method in brief:
as §1

For assay [19], the system named is DFO2036. The essentials:
as §1

The subject of assay [20] is CP250. The essentials: as §1
Potency is the fitted concentration of half-maximal effect.

In the case of `O=S(=O)(O)NC1CCCCC1`, the Potency result in [1], in [2], in assay [3], in [4], in assay [5] and in assay [6] was “inactive” each time. Moreover, the Potency entry in assay [7], in [8], in assay [9], in assay [10], in [11] and in assay [12] was “inactive” in each case. For the same compound, the Potency entry in assay [13], in assay [14], in [15], in [16], in assay [17] and in assay [18] was “inactive” in each case. The Potency result in assay [19] was “inactive”.

As to `CC(C(O)c1ccc(O)cc1)N1CCC(Cc2ccccc2)CC1` (stereo unspecified), the Potency in assay [9] is 15.1 µM (active); in [10], 12 µM (active); in assay [12], 16.9 µM (active); in [14], 15.1 µM (active); in assay [16], 15.1 µM (active); in assay [18], 10.7 µM (active).

With `CNCCCC1c2ccccc2C=Cc2ccccc21`, the Potency entry in assay [2], in [20], in [3], in assay [5], in [6] and in [8] was “inactive” each time. The Potency entry in [9], in assay [11], in [12], in assay [13], in assay [14] and in [15] was “inactive” each time. In addition, the Potency entry in assay [17] and in [19] was “inactive” throughout.

With `O=C(O)[C@@H]1CSCN1`, the Potency result in assay [1], in assay [20], in [3], in assay [4], in assay [5] and in [6] was “inactive” each time. Also, the Potency result in assay [7], in assay [9], in assay [10], in assay [11], in assay [12] and in assay [13] was “inactive” in each case. The Potency entry in assay [14], in assay [15], in assay [16], in assay [17], in assay [18] and in assay [19] was “inactive” in each case.

As for `C[C@]12C[C@H](O)[C@H]3[C@@H](CCC4=CC(=O)CC[C@@]43C)[C@@H]1CC[C@@H]2C(=O)CO`, the Potency result in assay [5], in [6], in [8], in assay [9], in assay [10] and in assay [11] was “inactive” in each case. Further, the Potency result in assay [12], in [13], in [14], in [15], in [16] and in assay [17] was “inactive” in each case. Further, the Potency entry in [18] was “inactive”.

Take `Cc1ccc2nc(N)[nH]c(=O)c2c1Sc1ccncc1`: the Potency was 2.24 µM (active) in [20]; 1.58 µM (active) in assay [3]; 10 µM (active) in [4]; 11.2 µM (active) in assay [5]; 10 µM (active) in assay [7]; 2.82 µM (active) in assay [11]. In assay [19], the Potency is 10 µM (active). Also, the Potency entry in assay [8], in assay [13] and in [15] was “inactive” throughout.

Turning to `Oc1ccc(C(O)CNCCCCCCNCC(O)c2ccc(O)c(O)c2)cc1O` (stereo unspecified), the Potency was 11.2 µM (active) in assay [2], 7.94 µM (active) in assay [5], 7.08 µM (active) in assay [11] and 9.53 µM (active) in [18]. In addition, the Potency result in assay [6] and in assay [19] was “inactive” each time.

For the compound `CC(=O)NC(Cc1ccccc1)C(=O)O` (stereo unspecified), the Potency result in assay [1], in assay [20], in [3], in [4], in [5] and in assay [6] was “inactive” each time. Also, the Potency entry in assay [7], in assay [8], in [9], in [10], in assay [11] and in assay [12] was “inactive” in each case. Besides, the Potency result in assay [13], in [14], in assay [15], in assay [16], in assay [17] and in [18] was “inactive” in each case. In addition, the Potency result in [19] is “inactive”.

Regarding `CNCCC(Oc1ccc(C(F)(F)F)cc1)c1ccccc1` (stereo unspecified), the Potency result in [6], in [8], in assay [13], in assay [15], in [17] and in [19] was “inactive” throughout. Moreover, in [11], the Potency is 10 µM (active).

As to `Nc1ccc(S(=O)(=O)Nc2ccc(Cl)nn2)cc1`, the Potency result in assay [5], in [8], in assay [9], in assay [10], in [11] and in assay [12] was “inactive” throughout. The Potency entry in [13], in [14], in assay [15], in assay [16] and in assay [17] was “inactive” in each case.

For `CC(CN1c2ccccc2Sc2ccccc21)N(C)C` (stereo unspecified), the Potency result in assay [1], in assay [2], in assay [20], in assay [3], in assay [4] and in assay [6] was “inactive” in each case. The Potency result in [8], in [9], in assay [10], in assay [11], in [12] and in assay [15] was “inactive” throughout. Besides, the Potency result in assay [16], in [17], in [18] and in [19] was “inactive” each time.

On to `OCCN1CCN(CCCN2c3ccccc3Sc3ccc(Cl)cc32)CC1`, for which the Potency in [2] is 2.51 µM (active); in assay [3] it was 3.55 µM (active); in [4], 3.98 µM (active); in assay [5], 3.16 µM (active); in assay [7], 3.55 µM (active); in assay [11] it was 3.16 µM (active). Besides, the Potency in assay [18] is 2.56 µM (active). Also, in assay [8], the Potency entry is “inactive”.

Take `Cc1c(O)cccc1C(=O)N[C@@H](CSc1ccccc1)[C@H](O)CN1C[C@H]2CCCC[C@H]2C[C@H]1C(=O)NC(C)(C)C`: the Potency entry in assay [20], in assay [6], in assay [8], in [14] and in assay [17] was “inactive” each time.

As for `CCOC(CN1CCN(CC(C)C(=O)c2ccccc2)CC1)c1ccccc1` (stereo unspecified), the Potency result in assay [1], in assay [20], in assay [3], in assay [4], in assay [5] and in assay [6] was “inactive” in each case. For the same compound, the Potency result in [8], in [9], in assay [10], in assay [11], in assay [12] and in [14] was “inactive” each time. Also, the Potency entry in assay [15], in assay [16], in assay [17] and in assay [19] was “inactive” in each case.

Consider `NC(=O)N/N=C/c1ccc([N+](=O)[O-])o1`, for which the Potency was 10 µM (active) in assay [5] and 8.91 µM (active) in [7]. Also, the Potency result in assay [8], in assay [15] and in assay [17] was “inactive” in each case.

For `[Cl][In]([Cl])[Cl]`, the Potency result in assay [1], in assay [3], in [6], in assay [15] and in assay [17] was “inactive” each time.

`COc1ccc2[nH]c(S(=O)Cc3ncc(C)c(OC)c3C)nc2n1` (stereo unspecified): the Potency in assay [2] is 11.2 µM (active). The Potency entry in [6], in [9], in assay [10], in assay [12], in assay [14] and in assay [15] was “inactive” throughout. Besides, the Potency entry in assay [16] and in [17] was “inactive” in each case.

`CN(C)CCCN1c2ccccc2Sc2ccc(Cl)cc21`: the Potency entry in assay [2], in assay [4], in assay [6], in [8], in assay [15] and in assay [19] was “inactive” throughout. Besides, the Potency in assay [11] is 12.6 µM (active); in [18], 13.5 µM (active).

`c1ccc(CN(CC2=NCCN2)c2ccccc2)cc1`: the Potency entry in assay [2], in [3], in assay [4], in assay [6], in [8] and in assay [10] was “inactive” throughout. Besides, the Potency result in [12], in [15], in [16] and in [17] was “inactive” throughout.

For `CC(C)(C)NCC(O)COc1ccc(NC(=O)NC2CCCCC2)cc1` (stereo unspecified), the Potency entry in assay [1], in assay [20], in [3], in [4], in [5] and in [6] was “inactive” each time. Also, the Potency entry in assay [7], in assay [8], in [9], in assay [10], in assay [11] and in [12] was “inactive” throughout. In addition, the Potency entry in assay [13], in assay [14], in assay [15], in [16], in [17] and in assay [18] was “inactive” throughout. The Potency entry in [19] was “inactive”.

As to `CCCc1c(OCCCCc2nn[nH]n2)ccc(C(C)=O)c1O`, the Potency entry in assay [1], in assay [20], in assay [3], in assay [4], in assay [6] and in assay [7] was “inactive” in each case. Also, the Potency result in [8], in [9], in [10], in assay [11], in assay [12] and in [13] was “inactive” in each case. Moreover, the Potency entry in [14], in assay [16], in assay [17], in assay [18] and in assay [19] was “inactive” throughout.

With `CN(C)CCN(Cc1ccccc1)c1ccccn1`, the Potency entry in assay [2], in assay [20], in [4], in assay [6], in assay [8] and in assay [10] was “inactive” in each case. Further, the Potency result in [13], in assay [15], in [17] and in assay [19] was “inactive” in each case.

The record behind these values is PubChem BioAssay (NCATS).
